{
  "source": "the supplement of paper PMC12669032",
  "note": "A number with no mark means an inactive call.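 How the source made its calls: active = AUC reduced over 20% with Padj below 0.05 in at least 2 of 3 replicates; inactive = otherwise.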",
  "data": [
    {"tested_on": "Bifidobacterium longum subsp. longum", "assay": "growth AUC relative to DMSO control (median of replicates) (fraction); higher = more growth (less inhibition), active = hit call of the paper", "settings": "20 µM; 24 h", "in_short": "(§1)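 In round-bottom 96-well plates sealed with pierced gas-permeable seals, gut bacterial monocultures in mGAM were grown anaerobically at 37 °C from OD600 0.05 with 20 µM compound (1% DMSO). OD600 readings were taken hourly for 24 h, and the minimum OD was set to 0. Area under the growth curve was then normalised to the plate median of solvent-only wells, or to row and column medians on the industrial chemical plate. The value given is the median of three biological replicates grown on separate days.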", "values": [
      {"smiles": "O.O=C(Nc1ccc(Cl)c(Cl)c1)Nc1cc(Cl)ccc1Oc1ccc(Cl)cc1S(=O)(=O)[O-].[Na+]", "growth AUC": 0.912},
      {"smiles": "O=c1cc(Cl)[nH]nc1-c1ccccc1", "growth AUC": 0.954},
      {"smiles": "CCNC(=O)[C@@H](C)OC(=O)Nc1ccccc1", "growth AUC": 0.976},
      {"smiles": "Cc1c(C(=O)c2c[nH]n(C)c2=O)ccc(S(C)(=O)=O)c1C1=NOCC1", "growth AUC": 1.13},
      {"smiles": "NC(=S)Nc1cccc2ccccc12", "growth AUC": 1.06},
      {"smiles": "c1cc2ccc3ccc4ccc5cccc6c(c1)c2c3c4c56", "growth AUC": 1.03},
      {"smiles": "CCc1cccc(CC)c1N(COC)C(=O)CS(=O)(=O)[O-].[Na+]", "growth AUC": 1.04},
      {"smiles": "CN(C)c1ccc(N=NS(=O)(=O)[O-])cc1.[Na+]", "growth AUC": 0.978},
      {"smiles": "CCc1cc(C(=O)O)cc(CC)c1C1C(=O)N2CCOCCN2C1=O", "growth AUC": 1.04},
      {"smiles": "FC(F)(F)C(=NOCC1OCCO1)c1ccc(Cl)cc1", "growth AUC": 0.988},
      {"smiles": "Cc1nn(C)c(OCC(=O)c2ccccc2)c1C(=O)c1ccc(Cl)cc1Cl", "growth AUC": 0.992},
      {"smiles": "C=CCO/N=C(\\CCC)C1=C([O-])CC(C)(C)C(C(=O)OC)C1=O.[Na+]", "note": "(stereo not given)", "growth AUC": 1.05},
      {"smiles": "COC(=O)C(C)Oc1ccc(Cl)cc1Cl", "note": "(stereo not given)", "growth AUC": 1},
      {"smiles": "COc1cc(OC)nc(NC(=O)NS(=O)(=O)Nc2ccccc2C(=O)C2CC2)n1", "growth AUC": 0.961},
      {"smiles": "O=C(Nc1ccc(O)cc1-c1ccc(Cl)cc1)c1cccnc1Cl", "growth AUC": 1.01},
      {"smiles": "S=C([S-])NCCNC(=S)[S-].[Zn+2]", "growth AUC": 0.995},
      {"smiles": "COC(=O)COc1ccc(Cl)cc1C", "growth AUC": 0.805},
      {"smiles": "ClC=C(c1ccc(Cl)cc1)c1ccc(Cl)cc1", "growth AUC": 1},
      {"smiles": "CCCOc1nc2ccc(I)cc2c(=O)n1CCC", "growth AUC": 0.937},
      {"smiles": "C#CCN(C)c1c(C#N)cnn1-c1nn2c(c1Cl)CCCC2", "growth AUC": 0.995},
      {"smiles": "COC(=O)c1ccccc1S(=O)(=O)NC(=O)Nc1nc(OC(F)F)cc(OC(F)F)n1", "growth AUC": 1.03}
    ]},
    {"tested_on": "Clostridium difficile", "assay": "growth AUC relative to DMSO control (median of replicates) (fraction); higher = more growth (less inhibition), active = hit call of the paper", "settings": "20 µM; 24 h", "in_short": "as §1", "values": [
      {"smiles": "S=C([S-])NCCNC(=S)[S-].[Mn+2]", "growth AUC": 0.977},
      {"smiles": "COc1ccc(Cl)c(Cl)c1Cl", "growth AUC": 0.964},
      {"smiles": "CCCCOC(=O)C(C)Oc1ccc(Oc2ccc(C(F)(F)F)cn2)cc1", "note": "(stereo not given)", "growth AUC": 1.01},
      {"smiles": "CCCCOCN(C(=O)CS(=O)(=O)[O-])c1c(CC)cccc1CC.[Na+]", "growth AUC": 1.02},
      {"smiles": "CC(C)OC(=O)N[C@H](C(=O)N[C@H](C)c1nc2ccc(F)cc2s1)C(C)C", "growth AUC": 0.942},
      {"smiles": "Oc1c(Cl)cc(Cl)c(Cl)c1Cc1c(O)c(Cl)cc(Cl)c1Cl", "growth AUC": "0.0083 (active)"},
      {"smiles": "COc1ccc(Oc2ccc(NC(=O)N(C)C)cc2)cc1", "growth AUC": 0.99},
      {"smiles": "CCCCOCCOC(=O)COc1nc(Cl)c(Cl)cc1Cl", "growth AUC": 0.979},
      {"smiles": "CCSC(=O)N(CC(C)C)CC(C)C", "growth AUC": 0.993},
      {"smiles": "C#CC(C)N(C)C(=O)Nc1ccc(Cl)cc1", "note": "(stereo not given)", "growth AUC": 0.946},
      {"smiles": "O=S(=O)(Oc1ccc(Cl)cc1)c1ccccc1", "growth AUC": 1},
      {"smiles": "CC(C)c1nn(C(=O)NC(C)(C)C)c(=O)n1N", "growth AUC": 1},
      {"smiles": "COC(=O)c1ccc(I)cc1S(=O)(=O)[N-]C(=O)Nc1nc(C)nc(OC)n1.[Na+]", "growth AUC": 0.991},
      {"smiles": "C=O", "growth AUC": 0.968},
      {"smiles": "O=C1NCC[n+]2ccccc21.[Br-]", "growth AUC": 1.01},
      {"smiles": "CCCCOCCOCCOCc1cc2c(cc1CCC)OCO2", "growth AUC": 1.03},
      {"smiles": "Cc1ccc(C)c(O)c1", "growth AUC": 1.01},
      {"smiles": "CCNc1nc(N)[nH]c(=O)n1", "growth AUC": 0.999},
      {"smiles": "O.O=C(Nc1ccc(Cl)c(Cl)c1)Nc1cc(Cl)ccc1Oc1ccc(Cl)cc1S(=O)(=O)[O-].[Na+]", "growth AUC": 0.829},
      {"smiles": "O=c1cc(Cl)[nH]nc1-c1ccccc1", "growth AUC": 1.07},
      {"smiles": "CCNC(=O)[C@@H](C)OC(=O)Nc1ccccc1", "growth AUC": 1.03},
      {"smiles": "Cc1c(C(=O)c2c[nH]n(C)c2=O)ccc(S(C)(=O)=O)c1C1=NOCC1", "growth AUC": 1},
      {"smiles": "NC(=S)Nc1cccc2ccccc12", "growth AUC": 0.896},
      {"smiles": "c1cc2ccc3ccc4ccc5cccc6c(c1)c2c3c4c56", "growth AUC": 0.971},
      {"smiles": "CCc1cccc(CC)c1N(COC)C(=O)CS(=O)(=O)[O-].[Na+]", "growth AUC": 1.07},
      {"smiles": "CN(C)c1ccc(N=NS(=O)(=O)[O-])cc1.[Na+]", "growth AUC": 1.03},
      {"smiles": "CCc1cc(C(=O)O)cc(CC)c1C1C(=O)N2CCOCCN2C1=O", "growth AUC": 0.976},
      {"smiles": "FC(F)(F)C(=NOCC1OCCO1)c1ccc(Cl)cc1", "growth AUC": 0.904},
      {"smiles": "Cc1nn(C)c(OCC(=O)c2ccccc2)c1C(=O)c1ccc(Cl)cc1Cl", "growth AUC": 0.947},
      {"smiles": "C=CCO/N=C(\\CCC)C1=C([O-])CC(C)(C)C(C(=O)OC)C1=O.[Na+]", "note": "(stereo not given)", "growth AUC": 1.05},
      {"smiles": "COC(=O)C(C)Oc1ccc(Cl)cc1Cl", "note": "(stereo not given)", "growth AUC": 1.03},
      {"smiles": "COc1cc(OC)nc(NC(=O)NS(=O)(=O)Nc2ccccc2C(=O)C2CC2)n1", "growth AUC": 1.01},
      {"smiles": "O=C(Nc1ccc(O)cc1-c1ccc(Cl)cc1)c1cccnc1Cl", "growth AUC": 1.03},
      {"smiles": "S=C([S-])NCCNC(=S)[S-].[Zn+2]", "growth AUC": 0.972},
      {"smiles": "COC(=O)COc1ccc(Cl)cc1C", "growth AUC": 0.989},
      {"smiles": "ClC=C(c1ccc(Cl)cc1)c1ccc(Cl)cc1", "growth AUC": 0.977},
      {"smiles": "CCCOc1nc2ccc(I)cc2c(=O)n1CCC", "growth AUC": 0.964},
      {"smiles": "C#CCN(C)c1c(C#N)cnn1-c1nn2c(c1Cl)CCCC2", "growth AUC": 1},
      {"smiles": "COC(=O)c1ccccc1S(=O)(=O)NC(=O)Nc1nc(OC(F)F)cc(OC(F)F)n1", "growth AUC": 0.993}
    ]}
  ]
}
